EP2 antag – blocks the human prostaglandin E2 receptor EP2. P43116. C6 glioma cells expressing human EP2, cAMP TR-FRET; cells stimulated with saturating PGE2. inhibition, % at 25 µM. actives 0.52% (n = 260,000);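 active = percent inhibition above 40 after rounding to a whole number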;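 note: rat C6 glioma host cells with rolipram phosphodiesterase inhibitor present; the protocol text gives 20 µM as final concentration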
Target sequence (P43116 whole entry, looked up): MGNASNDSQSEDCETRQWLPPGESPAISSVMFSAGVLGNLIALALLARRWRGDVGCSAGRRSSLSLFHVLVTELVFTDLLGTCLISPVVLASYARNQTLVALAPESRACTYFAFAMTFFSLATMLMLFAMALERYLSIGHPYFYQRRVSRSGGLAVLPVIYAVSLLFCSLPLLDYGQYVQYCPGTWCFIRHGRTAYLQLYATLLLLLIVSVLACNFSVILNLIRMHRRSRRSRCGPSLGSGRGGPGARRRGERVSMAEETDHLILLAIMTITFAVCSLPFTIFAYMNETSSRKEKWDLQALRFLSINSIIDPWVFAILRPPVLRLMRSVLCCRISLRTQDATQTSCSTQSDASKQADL
p97 ATPase inh – human p97 ATPase inhibition | P55072 | recombinant p97 ATPase, Kinase-Glo ATP luminescence, 3 h | inhibition, % at 8 µM | actives 0.42% (n = 220,000); in the data active = inhibition above about 15%;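 note: 0% = DMSO vehicle and 100% = wells lacking enzyme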
Hck-Nef inh – human Hck-Nef kinase inhibition. P08631. Recombinant Hck-YEEI plus Nef, Z-Lyte FRET kinase assay. inhibition, % at 20 µM. actives 0.68% (n = 220,000). AID 463187;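 active = Hck-Nef kinase inhibition above about 50%, limit read from the data; inactive = inhibition below that limit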;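 note: 0% = DMSO with Hck plus Nef and 100% = Hck alone without Nef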
Arbovirus inh – antivirals against arbovirus infection; arbovirus infection cell-based antiviral screen; inhibition, % at 10 µM; actives 0.37% (n = 200,000); AID 1251; in the data active = inhibition above about 30%
EP2 mod – modulators of human EP2 prostaglandin E2 receptor; P43116; EP2-expressing cells, cAMP HTRF FRET, PGE2 co-stimulation; induction, % at 25 µM; actives 0.83% (n = 260,000); AID 940;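 active = compounds whose cAMP rise, as percent of the full-agonist control response, exceeds 60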;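 note: rat C6 glioma line stably carrying human EP2 under a CMV promoter; the protocol text gives 20 µM as final concentration; 100% = response of wells given 1 µM PGE2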
* hit, by the source's call; . = not tested or not shown; ! = not confirmed by another sample. Rows were chosen to be rich in hits. Some 2.4% of all compounds tested hit in one or more screens of this group.

SMILES	EP2 antag	p97 ATPase inh	Hck-Nef inh	Arbovirus inh	EP2 mod
CCOC(=O)c1cnc(SCc2nc(N)nc(Nc3ccc(F)cc3)n2)nc1N	3.4	-1.6	-0.1	5.1	-5.3
CCc1ccc2[nH]c(=O)c(CN(Cc3ccccc3)Cc3nnnn3C3CCCCC3)cc2c1	17.1	.	.	.	74.4*
C=CCn1cc(/C=N/NC(=O)COc2cccc3cccnc23)c2ccccc21	5.7	2.3	71.2*	-8.6	-6.6
COc1ccc(CNc2ncnc3c2[nH]c2cc(OC)c(OC)cc23)cc1	53.6*	9.6	12.6	.	-36.0
CCCCCC#CCC#CCC#CCC#CCCCC(=O)O	14.9	-0.6	75.5*	24.4	17.9
CC[n+]1c(/C=C2\Sc3ccc4ccsc4c3N2C)ccc2cc(C)ccc21	32.1	.	.	.	-60.9
CN1CCC[C@H]1c1cccnc1.O=C(O)c1ccccc1O.O=C([OH2+])c1ccccc1O.O=C([OH2+])c1ccccc1O.O=C([OH2+])c1ccccc1O.[Cu]	40.3*	.	.	.	9.4
CC(C)(C)NC(=O)CSc1nc(-c2ccccc2)nc2nc[nH]c12	15.9	.	.	.	-38.6
O=C(O)C(Cc1ccccc1)N1C(=O)c2ccccc2C1=O (stereo unspecified)	5.7	2.5	2.4	4.8	4.6
Nc1c(C(=O)NCc2cccs2)nnn1CC(=O)Nc1cccc(Cl)c1	4.4	1.2	17.8	1.4	-26.4
Cc1nc(SCC(=O)NCc2ccccc2)c2oc3ccccc3c2n1	5.1	-8.1	-2.0	-8.3	-6.9
NCCSc1nc(-c2ccccc2)c(-c2ccccc2)o1	9.6	.	.	.	42.1
COc1ccc(CC(=O)NCCn2nc(-c3cccs3)ccc2=O)cc1	3.5	.	.	.	-18.1
O=c1ccsn1Cc1ccccc1	65.1*	1.8	-4.2	-24.7	-43.0
O=C(CSc1nc2ccccc2o1)Nc1ccc(N2CCOCC2)c(Cl)c1	8.6	3.0	3.7	-5.0	-35.8
COCCn1c(-c2ccccc2)cnc1SCC(=O)Nc1cccc2ccccc12	6.7	-6.3	3.1	37.6*	1.4
c1coc(-c2nc3nc4ccccc4nc3n2CC2CCCO2)c1 (stereo unspecified)	.	-4.3	158.7*	7.1	-10.5
NC(=O)c1nnn(Cc2cc(Cl)c(C(=O)c3ccc(Cl)cc3)c(Cl)c2)c1N	44.2*	.	.	.	-14.9
COc1ccc(OC)c(-c2csc(N(Cc3ccco3)C(=O)c3ccco3)n2)c1	5.7	-5.3	18.7	-10.2	28.5
Cc1cc(C)nc(NS(=O)(=O)c2ccc(NC(=S)NC(=O)/C=C/c3cccs3)cc2)n1	63.1*	.	.	.	-116.6
CCOC(=O)CSc1n[nH]c(=S)s1	15.3	14.5*	-2.5	.	21.1
CCC(C)N=Cc1c(Nc2ccccc2)nc2c(C)cccn2c1=O (stereo unspecified)	0.0	-4.3	16.6	.	66.0*
Cc1ccc(OCC(=O)NC(=S)Nc2ccc3c4c(cccc24)CC3)cc1	20.4	3.4	2.6	3.4	62.3*
O=C(NNC(=O)c1cc(-c2ccco2)nc2ccccc12)c1ccccc1	7.0	9.3	22.9	.	-14.8
COC(=O)c1ccccc1NC(=O)CN1CCC(n2nnc3cc(F)ccc32)CC1	13.2	-4.5	1.4	40.2*	31.5
SMILES	EP2 antag	p97 ATPase inh	Hck-Nef inh	Arbovirus inh	EP2 mod
O=c1c(Cl)c(N2CCN(c3ccc(F)cc3)CC2)cnn1C12CC3CC(CC(C3)C1)C2	6.3	-12.3	-0.3	37.0*	16.7
Cc1ccc(-c2nnn(CC(=O)N(c3ccccc3F)C(C(=O)NC(C)(C)C)c3ccco3)n2)o1 (stereo unspecified)	8.1	.	.	.	43.5
O=C1C=CC(=O)N1c1cccc(-c2ccccc2)c1	113.7*	-5.2	-38.0	.	-61.2
O=C(Nc1ccccc1N1CCCCC1)c1ccco1	10.8	-4.5	5.2	1.9	63.5*
OC1(c2ccc(F)cc2)CCN(Cc2ccnc(N3CCCC3)n2)CC1	3.1	.	.	.	-19.4
Cc1cc(C(C)(C)C)oc1C(=O)N(CC(=O)NC1CCCC1)c1c(C)cccc1C	11.2	-1.1	1.7	-30.1	64.0*
C[C@H]1[C@H](C)OC(=O)C[C@H](O)C[C@H](O)C[C@H](O)CC[C@H](O)[C@H](O)CC(=O)C[C@H](O)[C@H](C(=O)O)[C@H](O)C[C@H](O[C@H]2O[C@@H](C)[C@H](O)[C@@H](N)[C@@H]2O)C=CC=CC=CC=CCCC=CC=C[C@@](C)(O)[C@H]1O	43.9*	.	.	.	19.7
CCOC(=O)c1cc(=O)n2nc(-c3ccccc3F)nc2s1	9.6	15.9*	10.0	2.3	-9.9
O=c1oc(-c2cccs2)nc2sc3c(c12)CCCC3	11.1	5.4	-2.2	34.4*	42.0
O=Nc1c(O)n(Cc2cccc(C(F)(F)F)c2)c2ccccc12	6.0	4.5	-4.5	-2.5	63.9*
Oc1c(Br)cc(Br)cc1CN(Cc1cc(Br)cc(Br)c1O)C1CCCCC1	40.1*	.	.	.	-25.6
COc1ccc(C2/C(=C(/O)c3ccc(OC)c(OC)c3)C(=O)C(=O)N2C)c(OC)c1 (stereo unspecified)	8.8	.	.	.	15.4
Cc1sc(N)c(C(=O)c2ccc(Br)cc2)c1C	14.4	.	.	.	70.8*
CC(CCC(=O)O)(c1cc(Br)c(O)c(Br)c1)c1cc(Br)c(O)c(Br)c1	39.7*	.	.	.	48.5
CN(C)Cc1c(O)ccc2ccccc12	5.7	9.4	2.8	.	-21.7
COc1ccccc1-n1c(SCC(=O)N2CCCC(C)C2)nnc1-c1ccncc1 (stereo unspecified)	5.7	.	.	.	8.4
COc1ccc(C(=O)/C=C\Nc2ccc(S(=O)(=O)Nc3cc(C)nc(C)n3)cc2)cc1	13.3	.	.	.	-42.7
CCCCCCCCCCCC1=C(O)C(=O)C=C(O)C1=O	64.9*!	.	.	.	-15.2
CC(C)(C)c1ccc(C(=O)Nc2ccc(Cl)cc2)cc1	9.4	3.7	0.4	6.6	9.8
CCc1ccc2[nH]c(=O)c(CN(Cc3ccc(C)cc3)C(=O)NC3CCCCC3)cc2c1	10.2	.	.	.	23.4
NC(=O)C(CCNS(=O)(=O)c1ccc(Cl)cc1)Sc1ccccn1 (stereo unspecified)	9.2	.	.	.	-8.5
COc1ccc(CN2CCc3c(nc(N4CCCCC4C)[nH]c3=O)C2)c(O)c1 (stereo unspecified)	5.1	.	.	.	-34.8
COC(=O)C1=CNC=C(C(=O)OC)C1c1ccccc1Cl	7.5	3.0	65.8*	-1.0	27.6
COC(=O)N/N=C\c1cccc(OC(=O)c2cccs2)c1	5.0	0.1	-6.0	3.3	-17.4
CN1CCC[C@H]1c1cccnc1.O=C(O)c1ccccc1O.O=C([OH2+])c1ccccc1O.O=C([OH2+])c1ccccc1O.[Mn+2]	40.3*	.	.	.	28.7
SMILES	EP2 antag	p97 ATPase inh	Hck-Nef inh	Arbovirus inh	EP2 mod
COc1ccc(N=C2S/C(=C\c3ccc(OCC(=O)O)cc3)C(=O)N2CCc2c[nH]c3ccccc23)cc1	-0.8	-1.8	12.6	46.4*	22.5
Clc1ccccc1C1=Nn2c(nnc2-c2ccncc2)SC1	.	-2.0	0.1	58.8*	29.3
NCCNC(=O)c1cccnc1	11.6	.	.	.	-10.6
O=C1/C(=C\c2ccco2)CCC/C1=C\c1ccco1	6.2	3.5	9.0	4.7	36.6
CC1=CC(C)(C)N(C(=O)CSc2nnc(N)s2)c2cc(C)c(C)cc21	3.2	-9.6	-1.5	-13.9	61.7*
COC(=O)/C(=C\c1ccc(-c2cc(Cl)ccc2Cl)o1)C(C)=O	50.5*	.	.	.	-97.5

Assay outcomes from PubChem.
